Among the test systems are BT-549 breast; MDA-MB-435 melanoma; SW-620 colon; MCF7 breast; HCT-116 colon; HCC-2998 colon; KM12 colon.
What all share (experiment): NCI-60 one-dose screen, 48 h (100 = growth as untreated, 0 = no growth, -100 = all killed)

The text below walks through data of PubChem BioAssay (NCI).

“And” between values parts separate entries of the source, which are not always exact repeats. Equal values may be shown once. This is part of a sample that, as a whole, favours compounds with a hit. Of some 83,000 tested, about 20% had one in any assay.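 Method: cells in 96-well plates; compound added at one concentration; 48 h incubation; percent growth measured; values under 10 scored active.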 The source made the active and inactive calls.

For `CO[C@H](/C(C)=C/C=C/C(C)=C/c1coc(C)n1)[C@H](C)[C@H]1C[C@@H](O)[C@@]2(C)O[C@H]2/C=C/[C@@H](C)[C@@H]2C[C@@H](CC(=O)O2)C[C@H]2O[C@@H]2C(=O)O1`, the growth with BT-549 breast (10 µM unless noted) is 8.66% (active); with MDA-MB-435 melanoma (10 µM unless noted), -59.2% (active); with SW-620 colon (10 µM unless noted) it was 21.5% (inactive); with MCF7 breast (10 µM) it was 14.7% (inactive); in the assay on HCT-116 colon (10 µM unless noted), 4.48% (active); in the assay on HCC-2998 colon (10 µM unless noted), -25.4% (active). Moreover, in the assay on KM12 colon (10 µM unless noted), the growth is -17.9% (active).
For `CC[C@](O)(C(=O)O)c1cc2n(c(=O)c1CO)Cc1cc3ccccc3nc1-2`, the growth in the assay on BT-549 breast (10 µM unless noted) is -34.5% (active); in the assay on MDA-MB-435 melanoma (10 µM unless noted) it was -81% (active); in the assay on SW-620 colon (10 µM unless noted) it was -30% (active); in the assay with MCF7 breast (10 µM), 1.99% (active); with HCT-116 colon (10 µM unless noted), -26.6% (active); in the assay with HCC-2998 colon (10 µM unless noted) it was -61.6% (active). The growth in the assay on KM12 colon (10 µM unless noted) is -29.9% (active).
Take `CC[C@@]1(O)C[C@H](OC2CC(N(C)C)C(O)C(C)O2)c2c(O)c3c(c(O)c2[C@H]1OC1CC(N(C)C)C(O)C(C)O1)C(=O)c1cccc(O)c1C3=O` (stereo not given in full): the growth was -61.3% (active) in the assay on BT-549 breast (10 µM unless noted); -86% (active) in the assay on MDA-MB-435 melanoma (10 µM unless noted); -0.489% (active) in the assay on SW-620 colon (10 µM unless noted); -8.26% (active) with MCF7 breast (10 µM); -3.79% (active) in the assay on HCT-116 colon (10 µM unless noted); -83.6% (active) in the assay on HCC-2998 colon (10 µM unless noted). The growth in the assay on KM12 colon (10 µM unless noted) was -50.3% (active).
As for `CC1CCC2(NC1)OC1CC3C4CCC5CC(OC6OC(CO)C(OC7OC(CO)C(O)C(OC8OCC(O)C(O)C8O)C7OC7OC(CO)C(O)C(O)C7O)C(O)C6O)CCC5(C)C4CCC3(C)C1C2C` (stereo not given), the growth in the assay on MCF7 breast (100 µM) is -86% (active) and -100% (active).
`CC1=C(CO)C2=C(C)C3(CC3)[C@@](C)(O)C(=O)C2=C1`: the growth in the assay with BT-549 breast (10 µM unless noted) was -55.8% (active); in the assay on MDA-MB-435 melanoma (10 µM unless noted), 10.7% (inactive); in the assay with SW-620 colon (10 µM unless noted) it was 26.3% (inactive); in the assay on MCF7 breast (10 µM) it was 8.34% (active); with HCT-116 colon (10 µM unless noted), 2.68% (active); in the assay with HCC-2998 colon (10 µM unless noted), -76.7% (active). Besides, the growth with KM12 colon (10 µM unless noted) was 12.4% (inactive).
As to `CCOC(=O)C(NC(=O)C(Cc1ccc(N(CCCl)CCCl)cc1)NC(C)=O)C(C)C` (stereo not given), the growth with BT-549 breast (10 µM unless noted) was 87% (inactive); in the assay with MDA-MB-435 melanoma (10 µM unless noted) it was 101% (inactive); with SW-620 colon (10 µM unless noted), 69.4% (inactive); in the assay on MCF7 breast (10 µM), 61.9% (inactive); with HCT-116 colon (10 µM unless noted), 77.2% (inactive); in the assay on HCC-2998 colon (10 µM unless noted) it was 73.2% (inactive). The growth in the assay on KM12 colon (10 µM unless noted) was 94.8% (inactive).
For the compound `CC1=C2C(=O)[C@H]3[C@@H](CC=C4C[C@@H](O)CC[C@@]43C)[C@@H]2CC[C@]12O[C@@H]1C[C@H](C)CN[C@H]1[C@H]2C`, the growth is 98.2% (inactive) in the assay on MDA-MB-435 melanoma (10 µM unless noted); 99.2% (inactive) in the assay with SW-620 colon (10 µM unless noted); 91.6% (inactive) in the assay on MCF7 breast (10 µM); 45.5% (inactive) in the assay on HCT-116 colon (10 µM unless noted); 141% (inactive) in the assay with HCC-2998 colon (10 µM unless noted); 112% (inactive) in the assay on KM12 colon (10 µM unless noted).
Regarding `C[C@]12CC[C@H](O)CC1=CC[C@@H]1[C@@H]2CC[C@]2(C)C(=O)CC[C@@H]12`, the growth was 98.3% (inactive) in the assay on BT-549 breast (10 µM unless noted); 90.3% (inactive) in the assay with MDA-MB-435 melanoma (10 µM unless noted); 110% (inactive) in the assay on SW-620 colon (10 µM unless noted); 130% (inactive) in the assay on MCF7 breast (10 µM); 91.6% (inactive) in the assay on HCT-116 colon (10 µM unless noted); 90.7% (inactive) in the assay on HCC-2998 colon (10 µM unless noted). Besides, the growth with KM12 colon (10 µM unless noted) is 97.1% (inactive).
Regarding `S=C(SSC(=S)N1CCCCC1)N1CCCCC1`, the growth is 92% (inactive) in the assay with BT-549 breast (10 µM); -1.94% (active) in the assay with BT-549 breast (100 µM); 99.3% (inactive) with MDA-MB-435 melanoma (10 µM); -30.9% (active) in the assay with MDA-MB-435 melanoma (100 µM); 95.3% (inactive) with SW-620 colon (10 µM); -55.7% (active) in the assay with SW-620 colon (100 µM). The growth with MCF7 breast (10 µM) is 80.1% (inactive); with MCF7 breast (100 µM) it was -46.8% (active); in the assay with HCT-116 colon (10 µM), 85.3% (inactive); in the assay with HCT-116 colon (100 µM) it was -76.4% (active); in the assay with HCC-2998 colon (10 µM), 109% (inactive); with HCC-2998 colon (100 µM) it was 22.3% (inactive). Besides, the growth was 102% (inactive) in the assay on KM12 colon (10 µM) and -18.5% (active) in the assay on KM12 colon (100 µM).
As for `CC[n+]1c(-c2ccccc2)c2cc(N)ccc2c2ccc(N)cc21`, the growth with BT-549 breast (10 µM unless noted) is -35.7% (active); in the assay with MDA-MB-435 melanoma (10 µM unless noted), -36% (active); with SW-620 colon (10 µM unless noted), 17.9% (inactive); in the assay on HCT-116 colon (10 µM unless noted), 13.8% (inactive); in the assay with HCC-2998 colon (10 µM unless noted) it was 6.95% (active); with KM12 colon (10 µM unless noted) it was 7.69% (active).
With `CCCCCCCCCCCC1CCCC(C)N1` (stereo not given), the growth in the assay on MDA-MB-435 melanoma (10 µM unless noted) is 71.8% (inactive); with SW-620 colon (10 µM unless noted), 49.4% (inactive); in the assay on MCF7 breast (10 µM), 44.1% (inactive); in the assay on HCT-116 colon (10 µM unless noted) it was 65% (inactive); in the assay with HCC-2998 colon (10 µM unless noted) it was -72.4% (active); in the assay on KM12 colon (10 µM unless noted), 44% (inactive).
As to `Cc1c(N)nc([C@H](CC(N)=O)NC[C@H](N)C(N)=O)nc1C(=O)N[C@H](C(=O)N[C@H](C)[C@@H](O)[C@H](C)C(=O)N[C@H](C(=O)NCCc1nc(-c2nc(C(=O)NCCC[S+](C)C)cs2)cs1)[C@@H](C)O)C(OC1OC(CO)C(O)C(O)C1OC1OC(CO)C(O)C(OC(N)=O)C1O)c1cnc[nH]1` (stereo not given in full), the growth is 54% [2.5 µM] (inactive) in the assay with BT-549 breast (10 µM unless noted); 85.1% [2.5 µM] (inactive) with MDA-MB-435 melanoma (10 µM unless noted); 83.4% [2.5 µM] (inactive) with SW-620 colon (10 µM unless noted); 52.9% (inactive) in the assay on MCF7 breast (2.5 µM); 15.6% (inactive) and 0.932% (active) in the assay with MCF7 breast (25 µM); 34.2% [2.5 µM] (inactive) with HCT-116 colon (10 µM unless noted). Moreover, the growth in the assay with HCC-2998 colon (10 µM unless noted) was 5.84% [2.5 µM] (active); in the assay on KM12 colon (10 µM unless noted), 80.9% [2.5 µM] (inactive).
Turning to `CC[C@@]1(O)C[C@H](OC2CC(N(C)C)C(OC3CC(O)C(OC4CCC(=O)C(C)O4)C(C)O3)C(C)O2)c2c(cc3c(c2O)C(=O)c2c(O)ccc(O)c2C3=O)[C@H]1C(=O)OC` (stereo not given in full), the growth is -4.5% (active) with BT-549 breast (10 µM unless noted); -2.5% (active) with MDA-MB-435 melanoma (10 µM unless noted); -1.19% (active) with SW-620 colon (10 µM unless noted); 0.371% (active) with MCF7 breast (10 µM); -58.7% (active) with HCT-116 colon (10 µM unless noted); -77.5% (active) with HCC-2998 colon (10 µM unless noted). The growth in the assay on KM12 colon (10 µM unless noted) is -14.9% (active).
